Where “and” joins values, the source holds several entries; their conditions need not be identical. Equal entries are not always repeated. Calls of active or inactive are those of the source.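 Rule for the calls, unless noted: active = thallium flux through the channel raised or lowered by more than 3 SD from vehicle-only wells, actives on both sides; inactive = the rest.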

A short description of assay [1]: P. berghei load reduction in hepatocytes – cell-based, HepG2, luciferase luminescence, HepG2 viability, primary screen (AID 624349; in the data active = parasite load remaining mostly below about 12%, no sharp cut-off; inactive = mostly above about 10%;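 note: 100% = mean of DMSO negative control wells on the same plate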). To be noted: P. berghei liver stage in HepG2, luciferase luminescence, concentration not given here; parasite load remaining: stronger effect = lower value; viability: measured here: HepG2 viability without parasites.
A short description of assay [2]: signal quenchers or enhancers, Cy5 substrate/SSB – biochemical, NIH Clinical Collection, E. coli SSB, artefact control for HCV NS3 helicase inhibitor project (AID 743268; call rule not given here). To be noted: Cy5-oligo bound E. coli SSB, fluorescence interference.
Assay [3] concerns Hepatitis C virus NS3 helicase. The assay is described as follows: blockers of NS3h binding to DNA – biochemical, fluorescence polarization, NIH Clinical Collection, primary screen (AID 743270; call rule not given here). To be noted: NS3 helicase binding to Cy5-dT15 DNA, stronger effect = higher value, concentration not given here.
In assay [4] the target is Single-stranded DNA-binding protein (Escherichia coli (strain K12)) (UniProt P0AGE0). Briefly: SSB-ssDNA binding inhibitors – biochemical, fluorescence polarization, NIH Clinical Collection, counter-screen for HCV NS3 helicase inhibitor project (AID 743271; in the data active = inhibition above about 28%). Conditions: E. coli SSB-DNA binding, stronger effect = higher value, concentration not given here.
Assay [5] is described as follows: compounds distorting NS3 helicase fluorescence signal – biochemical, NIH Clinical Collection, artefact control for HCV NS3 helicase inhibitor project (AID 743272; call rule not given here;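 note: HCV NS3 helicase with a Cy5 labelled single stranded DNA probe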). Conditions: fluorescence interference counterscreen, HCV NS3 helicase assay; stronger effect = lower value.
For assay [6], the system named is Neuropilin-2 / VEGF-C interaction (human). Briefly: small molecules blocking Neuropilin-2/VEGF-C interaction – biochemical, microplate binding format, z-score (AID 743281; call rule not given here). To be noted: microplate NRP2/VEGF-C binding assay; stronger effect = lower value.
Assay [7] is described as follows: modulation of C. elegans fzo-1 (AID 1259413; call rule not given here;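 note: fzo-1 mutant C. elegans worms in liquid wells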). To be noted: C. elegans fzo-1 modulator screen, mean read-out; stronger effect = higher value.
The nature of assay [8]: viability loss with induced miR-34 in A549 – imaging, A549 dox-inducible miR-34, nuclei and caspase counts, primary screen (AID 1347080;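 active = compounds whose cell count with miR-34 switched on is under 0.7 times the count with it off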). Conditions: A549 miR-34 inducible, Hoechst nuclei count, 48 h.
The nature of assay [9]: MELAS cybrid and Rieske KO viability enhancers – cell-based, MELAS cybrids, Rieske KO mouse fibroblasts, CellTiter-Glo, primary screen (AID 1508586;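 active = mean z-score across replicates of 1.96 or higher in either the MELAS or the Rieske mutant cell line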;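 note: z relative to plate mean and SD of compound and empty wells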). Conditions: low glucose.
Assay [10] has as its system F380Y. The assay is described as follows: BK channel mutant inhibitors and activators – cell-based, U2OS BacMam, thallium flux, beta subunits, selectivity assay, profiling panel (AID 1259406).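 Note: initial slope of Thallos dye fluorescence rise after thallium is added; log ratio against the mean of 0.3% DMSO vehicle wells on the same plate.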 To be noted: U2OS BacMam BK variants, at 30 µM.
In assay [11] the test system is F380Y/beta1. The description is as above. To be noted: U2OS BacMam BK variants, at 30 µM.
The subject of assay [12] is F380Y/beta2Delta. Described as above. To be noted: U2OS BacMam BK variants, at 30 µM.
Assay [13] has as its system F380Y/beta4. The description is as above. Conditions: U2OS BacMam BK variants, at 30 µM.
For assay [14], the target named is Calcium-activated potassium channel subunit alpha-1 (Homo sapiens) + Leucine-rich repeat-containing protein 26 (Homo sapiens) (UniProt Q12791+Q2I0M4). The assay is described as above. To be noted: U2OS BacMam BK variants, F380Y/Slo1WT/gamma1, at 30 µM.
For assay [15], the system named is R275C. The assay is described as above. Conditions: U2OS BacMam BK variants, at 30 µM.
The subject of assay [16] is R275C/beta1. The description is as above. To be noted: U2OS BacMam BK variants, at 30 µM.
The test system of assay [17] is R275C/beta2Delta. The assay is described as above. Conditions: U2OS BacMam BK variants, at 30 µM.
Assay [18] deals with R275C/beta4. Described as above. To be noted: U2OS BacMam BK variants, at 30 µM.
In assay [19] the test system is R275C/Slo1WT/beta2. The description is as above. To be noted: U2OS BacMam BK variants, at 30 µM.
Assay [20] in a line: galactose survival enhancers in mitochondrial complex I cybrids – cell-based, galactose medium, ATP luminescence, primary screen (AID 1645843;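 active = z-score of at least 1.8 in each of two replicates, scored against plate mean and spread of sample wells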;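 note: positive z means more ATP and so rescue of galactose-driven cybrid death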). To be noted: complex I mutant cybrid cells, 72 h, stronger effect = higher value.
The mark [21] stands for this setting: stronger effect = lower value, cell number ratio, induced over uninduced.
The mark [22] stands for this setting: measured here: relative caspase fold change +Dox/-Dox.
Setting [23] is: measured here: total cells with miR-34 induction, stronger effect = lower value.
Setting [24] is: measured here: total cells without miR-34 induction.
Where [25] appears, read: MELAS cybrid survival, CellTiter-Glo 48 h, stronger effect = higher value.
Setting [26] is: Rieske KO mouse fibroblast survival, CellTiter-Glo 72 h.

Calcium-activated potassium channel subunit alpha-1 (Homo sapiens) + Leucine-rich repeat-containing protein 26 (Homo sapiens), sequence (Q2I0M4 whole entry, looked up, one chain of several): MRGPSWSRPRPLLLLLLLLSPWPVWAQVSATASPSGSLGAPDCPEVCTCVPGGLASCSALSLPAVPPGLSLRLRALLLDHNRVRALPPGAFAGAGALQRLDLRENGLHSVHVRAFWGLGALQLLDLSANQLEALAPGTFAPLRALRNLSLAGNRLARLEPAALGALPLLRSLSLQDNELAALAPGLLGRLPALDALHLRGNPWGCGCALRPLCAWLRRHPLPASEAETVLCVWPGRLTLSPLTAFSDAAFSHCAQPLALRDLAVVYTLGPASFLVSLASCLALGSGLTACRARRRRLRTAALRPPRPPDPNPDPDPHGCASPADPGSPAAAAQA

Take `CC(C)(C)NC(=O)[C@@H]1C[C@@H]2CCCC[C@@H]2CN1C[C@@H](O)[C@H](Cc1ccccc1)NC(=O)[C@H](CC(N)=O)NC(=O)c1ccc2ccccc2n1`: the parasite load remaining in assay [1] was 82.5% (inactive) and 52% (inactive). Moreover, in [1], the viability – broadly, a read-out of living cells in per cent, often relative to untreated cells – was 75.6% and 103%. In addition, the fluorescence ratio is 1.02 (inactive) in [2] and 1.01 (inactive) in assay [5]. Moreover, the figures for the inhibition in assay [3] and in assay [4] were 2.77% (inactive) and 12.2% (inactive), respectively. Moreover, the z-score is 1.64 (inactive) in assay [6], -0.0678 (inactive) in assay [9] (setting [25]) and -1.19 in assay [9] (setting [26]). The mean signal in assay [7] was 234 (inactive). Further, the fold change in assay [8] (setting [21]) was 0.908 (inactive); in [8] (setting [22]), 0.962. In addition, the cell count was determined as 8420 in assay [8] (setting [23]) and 9260 in assay [8] (setting [24]). Moreover, the log fold change Tl+ flux was -0.12 (active) in assay [10]; -0.0774 (inactive) in [11]; -0.2 (active) in assay [12]; -0.072 (inactive) in [13]; -0.0094 (inactive) in assay [14]; -0.273 (active) in [15]. The log fold change Tl+ flux in [16] was 0.138 (active); in assay [17], -0.11 (active); in assay [18], 0.0316 (inactive); in assay [19], -0.0147 (inactive).

As to `CC(C)OC(=O)CCC/C=C\C[C@@H]1[C@@H](CC[C@@H](O)CCc2ccccc2)[C@H](O)C[C@@H]1O`, the parasite load remaining in [1] is 89.4% (inactive) and 43.5% (inactive). Further, the viability in assay [1] is 60.9% and 104%. The fluorescence ratio in [2] was 0.97 (inactive); in assay [5], 0.95 (inactive). For the same compound, the inhibition (commonly the change of the read-out against control, counted positive when it falls) in assay [3] is 0.4% (inactive); in assay [4], -5.49% (inactive). The z-score was -0.836 (inactive) in assay [6]; 0.73 (inactive) and -0.464 (inactive) in assay [9] (setting [25]); 1.53 and -0.0343 in [9] (setting [26]); 0.01 (inactive) in [20]. In assay [7], the mean signal is 205 (inactive). In addition, the fold change in [8] (setting [21]) was 0.899 (inactive); in assay [8] (setting [22]), 1.07. Further, the cell count in [8] (setting [23]) worked out at 10000; in assay [8] (setting [24]), 11100. For the same compound, the log fold change Tl+ flux is 0.503 (active) in assay [10]; 0.284 (active) in assay [11]; -0.0484 (inactive) in [12]; 0.158 (active) in assay [13]; 0.228 (active) in assay [14]; -0.0794 (inactive) in [15]. The log fold change Tl+ flux in assay [16] was 0.476 (active); in assay [17], 0.262 (active); in assay [18], 0.467 (active); in assay [19], 0.084 (active).

In the case of `CC(C)c1ccc2c(c1)c(SC(C)(C)C)c(CC(C)(C)C(=O)O)n2Cc1ccc(Cl)cc1`, the parasite load remaining in [1] is 36.1% (inactive). Moreover, the viability in [1] worked out at 67.1%. The fluorescence ratio in [2] is 0.95 (inactive); in assay [5] it was 0.96 (inactive). The inhibition was 7.52% (inactive) in assay [3] and 1.44% (inactive) in [4]. Also, the z-score in [6] was -2.97 (inactive); in [20] it was -1.26 (inactive) and -1.88 (inactive). Besides, the mean signal in assay [7] is 225 (inactive). Also, the fold change in assay [8] (setting [21]) was 1.09 (inactive) and 1 (inactive) and 0.966 (inactive); in assay [8] (setting [22]), 0.262 and 1.3 and 1.57. Moreover, the cell count in assay [8] (setting [23]) is 2540 and 2670 and 5520; in [8] (setting [24]) it was 2340 and 2670 and 5710. In addition, the log fold change Tl+ flux is -0.0174 (inactive) in [10]; 0.00246 (inactive) in assay [11]; 0.0246 (inactive) in assay [12]; -0.0142 (inactive) in [13]; 0.00963 (inactive) in assay [14]; 0.00647 (inactive) in assay [15]. Further, the log fold change Tl+ flux in [16] is 0.0168 (inactive); in assay [17], 0.0237 (inactive); in assay [18], -0.00771 (inactive); in assay [19] it was 0.027 (inactive).

For the origin of these results see PubChem BioAssay.
